Assay results as given in PubChem BioAssay (EPA / NIEHS).
Active and inactive are the calls of the source. The calls were made as follows: active = hit-call score of the fitted dose curve at least 0.9, where 1 is the maximum; inactive = score below 0.9.

Tests used:
Conditions in all cases: mRNA level, 48 h; actives raise or lower the signal
[1] = read-out: Interleukin 6 Receptor (IL6R), IL6R (gene 3570); assay: LTEA_HepaRG_IL6R: Life Technologies and Expression Analysis (LTEA) Assay for Interleukin 6 Receptor (IL6R) using HepaRG (AID 2283510)
Summary of the method: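 Readout is IL6R transcript level by TaqMan qRT-PCR, normalized to three housekeeping genes and fitted bidirectionally against 0.5% DMSO controls. Human HepaRG cells received chemicals for 48 h in serum-free induction medium, highest concentration 100 uM.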

[2] = read-out: Potassium channel subfamily K member 1 (KCNK1), KCNK1 (gene 3775); assay: LTEA_HepaRG_KCNK1: Life Technologies and Expression Analysis (LTEA) Assay for Potassium channel subfamily K member 1 (KCNK1) using HepaRG (AID 2283511)
Summary of the method: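 Differentiated human HepaRG cells in serum-free induction medium were exposed in duplicate for 48 h to 8 half-log concentrations up to 100 uM in 0.5% DMSO. KCNK1 mRNA was measured by TaqMan qRT-PCR, normalized to ACTB, GAPDH and POLR2A, and fitted bidirectionally versus DMSO.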

[3] = read-out: Keratin 19 (KRT19), KRT19 (gene 3880); assay: LTEA_HepaRG_KRT19: Life Technologies and Expression Analysis (LTEA) Assay for Keratin 19 (KRT19) using HepaRG (AID 2283512)
Summary of the method: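 HepaRG, 48 h chemical exposure, 8-pt half-log CRC from 100 uM, 0.5% DMSO vehicle, duplicates. Readout: TaqMan qRT-PCR of KRT19 mRNA, housekeeping-normalized (ACTB/GAPDH/POLR2A). Bidirectional fit vs DMSO baseline.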

[4] = read-out: JUN Transcription Factor, JUN (gene 3725); assay: LTEA_HepaRG_JUN: Life Technologies and Expression Analysis (LTEA) Assay for JUN Transcription Factor using HepaRG (AID 2283513)
Summary of the method: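 Cells plated 48 h, medium switched to serum-free induction medium, then dosed 48 h (100 uM top, half-log dilutions, 0.5% DMSO). RNA isolated; JUN measured by qRT-PCR against three housekeeping genes; gain or loss fitted relative to DMSO.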

[5] = read-out: Lipase C (LIPC), LIPC (gene 3990); assay: LTEA_HepaRG_LIPC: Life Technologies and Expression Analysis (LTEA) Assay for Lipase C (LIPC) using HepaRG (AID 2283514)
Summary of the method: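 Differentiated human HepaRG cells in serum-free induction medium were exposed in duplicate for 48 h to eight concentrations (top 100 uM, half-log steps, 0.5% DMSO). LIPC mRNA was quantified by TaqMan qRT-PCR, normalized to ACTB, GAPDH and POLR2A, with bidirectional fitting versus DMSO.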

[6] = read-out: Lipoprotein lipase (LPL), LPL (gene 4023); assay: LTEA_HepaRG_LPL: Life Technologies and Expression Analysis (LTEA) Assay for Lipoprotein lipase (LPL) using HepaRG (AID 2283515)
Summary of the method: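 Differentiated human HepaRG cells in serum-free induction medium were exposed in duplicate for 48 h to eight half-log concentrations (top 100 uM) in 0.5% DMSO. LPL mRNA was quantified by TaqMan qRT-PCR, normalized to ACTB, GAPDH and POLR2A.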

[7] = read-out: MicroRNA 122 (MIR122), gene 406906; assay: LTEA_HepaRG_MIR122: Life Technologies and Expression Analysis (LTEA) Assay for MicroRNA 122 (MIR122) using HepaRG (AID 2283516); also: the transcript read is the microRNA miR-122
Summary of the method: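 HepaRG plated 48 h, switched to serum-free induction medium, then treated in duplicate for 48 h (100 uM top, half-log steps, 0.5% DMSO vehicle). RNA isolated, qRT-PCR performed, concentration-response fitted both directions relative to DMSO.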

[8] = read-out: MYC, MYC (gene 4609); assay: LTEA_HepaRG_MYC: Life Technologies and Expression Analysis (LTEA) Assay for MYC using HepaRG (AID 2283518)
Summary of the method: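 qRT-PCR read-out of MYC transcript (Fluidigm TaqMan, housekeeping-normalized) after 48 h chemical exposure of HepaRG cells; eight concentrations, top 100 uM, half-log steps. Bidirectional curve fitting against 0.5% DMSO vehicle baseline.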

[9] = read-out: matrix metalloproteinase-3 (MMP3), MMP3 (gene 4314); assay: LTEA_HepaRG_MMP3: Life Technologies and Expression Analysis (LTEA) Assay for matrix metalloproteinase-3 (MMP3) using HepaRG (AID 2283519)
Summary of the method: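 Differentiated human HepaRG cells, plated 48 h on collagen I, were exposed in duplicate for 48 h in serum-free induction medium to eight half-log concentrations up to 100 uM in 0.5% DMSO. MMP3 mRNA was quantified by TaqMan qRT-PCR, normalised to ACTB, GAPDH and POLR2A.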

[10] = read-out: Paternally Expressed 10 (PEG10), PEG10 (gene 23089); assay: LTEA_HepaRG_PEG10: Life Technologies and Expression Analysis (LTEA) Assay for Paternally Expressed 10 (PEG10) using HepaRG (AID 2283520)
Summary of the method: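 HepaRG, 48 h post-plating → serum-free induction medium → 48 h chemical exposure (duplicate, 8-pt, max 100 uM, half-log, 0.5% DMSO) → lysis in RLT → TaqMan qRT-PCR for PEG10, ACTB/GAPDH/POLR2A normalisation.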

[11] = read-out: Nuclear factor NF-kappa-B p105 subunit (Homo sapiens) (UniProt P19838); assay: LTEA_HepaRG_NFKB1: Life Technologies and Expression Analysis (LTEA) Assay for Nuclear Factor Kappa B Subunit 1 (NFKB1) using HepaRG (AID 2283521)
Summary of the method: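 Differentiated human HepaRG cells were exposed for 48 h in serum-free induction medium to eight concentrations (top 100 uM, half-log steps, 0.5% DMSO), in duplicate. NFKB1 mRNA was measured by TaqMan qRT-PCR, normalized to ACTB/GAPDH/POLR2A, and fitted bidirectionally against DMSO.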

[12] = read-out: Protein phosphatase 2A (PPP2R4), PTPA (gene 5524); assay: LTEA_HepaRG_PPP2R4: Life Technologies and Expression Analysis (LTEA) Assay for Protein phosphatase 2A (PPP2R4) using HepaRG (AID 2283522)
Summary of the method: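 Readout is PPP2R4 transcript level by microfluidic qRT-PCR after 48 h chemical treatment of human HepaRG liver cells. Concentrations spanned 100 uM downward in half-log steps; gain or loss of signal was fitted relative to DMSO.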

[13] = read-out: Phosphatase and tensin (PTEN), PTEN (gene 5728); assay: LTEA_HepaRG_PTEN: Life Technologies and Expression Analysis (LTEA) Assay for Phosphatase and tensin (PTEN) using HepaRG (AID 2283523)
Summary of the method: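 Differentiated human HepaRG cells, plated 48 h then switched to serum-free induction medium, were exposed in duplicate for 48 h to eight half-log concentrations up to 100 uM in 0.5% DMSO. PTEN mRNA measured by TaqMan qRT-PCR, normalized to ACTB/GAPDH/POLR2A, bidirectional fit versus DMSO.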

[14] = read-out: Nuclear factor erythroid 2-related factor 2 (Homo sapiens) (UniProt Q16236); assay: LTEA_HepaRG_NFE2L2: Life Technologies and Expression Analysis (LTEA) Assay for Nuclear factor erythroid 2-related factor 2 (NFE2L2) Transcription Factor using HepaRG (AID 2283527)
Summary of the method: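 Differentiated human HepaRG cells in serum-free induction medium were exposed for 48 h to eight concentrations (top 100 uM, half-log dilutions, 0.5% DMSO), in duplicate. NFE2L2 mRNA was quantified by TaqMan qRT-PCR, normalized to ACTB, GAPDH and POLR2A, with bidirectional fitting versus DMSO.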

[15] = read-out: succinate dehydrogenase complex iron sulfur subunit B (SDHB), SDHB (gene 6390); assay: LTEA_HepaRG_SDHB: Life Technologies and Expression Analysis (LTEA) Assay for succinate dehydrogenase complex iron sulfur subunit B (SDHB) using HepaRG (AID 2283528)
Summary of the method: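 HepaRG, 48 h exposure, 8-pt half-log series from 100 uM in 0.5% DMSO, duplicates. Readout: SDHB mRNA by Fluidigm qRT-PCR vs housekeeping genes; bidirectional fit relative to DMSO.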

[16] = read-out: Signal transducer and activator of transcription 3 (Homo sapiens) (UniProt P40763); assay: LTEA_HepaRG_STAT3: Life Technologies and Expression Analysis (LTEA) Assay for Signal transducer and activator of transcription (STAT3) using HepaRG (AID 2283529)
Summary of the method: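 Differentiated human HepaRG cells in serum-free induction medium were exposed in duplicate for 48 h to eight half-log concentrations up to 100 uM in 0.5% DMSO. STAT3 mRNA was quantified by TaqMan qRT-PCR, normalized to ACTB, GAPDH and POLR2A, and fitted bidirectionally against DMSO.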

Measured: AC50

Chain of Signal transducer and activator of transcription 3 (Homo sapiens) (P40763 whole entry, looked up): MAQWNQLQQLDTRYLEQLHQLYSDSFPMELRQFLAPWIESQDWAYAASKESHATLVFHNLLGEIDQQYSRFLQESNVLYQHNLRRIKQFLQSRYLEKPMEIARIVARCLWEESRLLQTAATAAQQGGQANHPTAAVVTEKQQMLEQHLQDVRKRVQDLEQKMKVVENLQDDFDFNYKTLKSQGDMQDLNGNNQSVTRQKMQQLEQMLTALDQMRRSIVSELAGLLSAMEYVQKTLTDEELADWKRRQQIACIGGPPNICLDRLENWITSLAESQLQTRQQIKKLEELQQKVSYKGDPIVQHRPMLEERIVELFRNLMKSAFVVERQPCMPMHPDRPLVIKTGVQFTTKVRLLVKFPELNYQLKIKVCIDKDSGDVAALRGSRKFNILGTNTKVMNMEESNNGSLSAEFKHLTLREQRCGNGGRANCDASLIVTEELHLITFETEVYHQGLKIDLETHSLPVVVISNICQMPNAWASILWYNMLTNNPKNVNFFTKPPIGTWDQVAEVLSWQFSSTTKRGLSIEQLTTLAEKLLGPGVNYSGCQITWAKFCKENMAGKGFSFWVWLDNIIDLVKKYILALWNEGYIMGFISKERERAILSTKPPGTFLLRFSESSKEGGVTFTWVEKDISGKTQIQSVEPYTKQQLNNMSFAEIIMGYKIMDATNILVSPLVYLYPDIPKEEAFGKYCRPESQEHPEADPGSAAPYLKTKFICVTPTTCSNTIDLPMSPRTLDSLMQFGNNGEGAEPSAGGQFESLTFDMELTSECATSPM
Chain of Nuclear factor NF-kappa-B p105 subunit (Homo sapiens) (P19838 whole entry, looked up): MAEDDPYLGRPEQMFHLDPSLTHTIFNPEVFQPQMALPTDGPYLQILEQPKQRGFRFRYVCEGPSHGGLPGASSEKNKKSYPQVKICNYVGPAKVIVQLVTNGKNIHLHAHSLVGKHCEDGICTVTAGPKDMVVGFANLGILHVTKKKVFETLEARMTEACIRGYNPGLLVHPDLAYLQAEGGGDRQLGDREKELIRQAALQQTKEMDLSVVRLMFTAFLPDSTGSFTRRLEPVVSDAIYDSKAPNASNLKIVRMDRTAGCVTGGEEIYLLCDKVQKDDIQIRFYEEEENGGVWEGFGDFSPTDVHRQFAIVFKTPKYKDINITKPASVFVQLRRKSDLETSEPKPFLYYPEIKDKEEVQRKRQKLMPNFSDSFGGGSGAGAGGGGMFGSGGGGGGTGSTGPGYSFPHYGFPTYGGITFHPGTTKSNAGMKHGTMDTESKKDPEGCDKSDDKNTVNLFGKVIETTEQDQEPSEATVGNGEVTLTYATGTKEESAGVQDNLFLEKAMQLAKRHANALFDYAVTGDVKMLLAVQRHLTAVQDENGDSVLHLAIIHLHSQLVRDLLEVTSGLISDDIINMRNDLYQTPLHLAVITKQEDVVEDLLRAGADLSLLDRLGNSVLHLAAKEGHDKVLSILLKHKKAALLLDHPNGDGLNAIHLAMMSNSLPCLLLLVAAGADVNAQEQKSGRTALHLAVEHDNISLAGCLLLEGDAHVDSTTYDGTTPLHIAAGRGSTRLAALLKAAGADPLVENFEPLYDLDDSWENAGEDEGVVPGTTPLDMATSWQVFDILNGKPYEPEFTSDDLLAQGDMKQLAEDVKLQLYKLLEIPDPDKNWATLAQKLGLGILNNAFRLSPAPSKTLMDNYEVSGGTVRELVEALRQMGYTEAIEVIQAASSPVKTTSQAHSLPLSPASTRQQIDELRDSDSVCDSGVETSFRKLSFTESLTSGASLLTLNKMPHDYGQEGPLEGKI
Chain of Nuclear factor erythroid 2-related factor 2 (Homo sapiens) (Q16236 whole entry, looked up): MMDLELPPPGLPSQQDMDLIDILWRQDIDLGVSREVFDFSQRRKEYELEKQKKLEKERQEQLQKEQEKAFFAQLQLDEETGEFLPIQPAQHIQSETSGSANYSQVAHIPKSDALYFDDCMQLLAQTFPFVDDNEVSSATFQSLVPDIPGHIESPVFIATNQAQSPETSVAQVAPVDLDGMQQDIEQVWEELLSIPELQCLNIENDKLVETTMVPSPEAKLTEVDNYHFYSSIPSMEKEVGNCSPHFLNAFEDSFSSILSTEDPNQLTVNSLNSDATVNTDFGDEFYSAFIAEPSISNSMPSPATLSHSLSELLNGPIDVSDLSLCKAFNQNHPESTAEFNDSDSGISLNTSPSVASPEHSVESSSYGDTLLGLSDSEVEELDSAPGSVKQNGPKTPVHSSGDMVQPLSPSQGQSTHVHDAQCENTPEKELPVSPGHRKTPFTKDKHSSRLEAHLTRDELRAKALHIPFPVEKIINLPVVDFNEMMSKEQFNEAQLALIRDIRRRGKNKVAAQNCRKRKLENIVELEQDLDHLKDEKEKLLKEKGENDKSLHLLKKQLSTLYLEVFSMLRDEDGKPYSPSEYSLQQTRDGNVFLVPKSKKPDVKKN

CCc1ccc(C(=O)NN(C(=O)c2cc(C)cc(C)c2)C(C)(C)C)cc1
inactive: all assays above

CCCN(CCC)c1c([N+](=O)[O-])cc(C(F)(F)F)cc1[N+](=O)[O-]
inactive: all assays above

CCCN(CCOc1c(Cl)cc(Cl)cc1Cl)C(=O)n1ccnc1
active: [1] 87.1 µM | [2] 62 µM | [3] 12.7 µM | [4] 50 µM | [5] 44.3 µM | [6] 25.7 µM | [7] 11.7 µM | [8] 39.5 µM | [9] 80.2 µM | [10] 6.24 µM | [13] 79.1 µM | [14] 29.9 µM | [15] 12.1 µM
inactive: [12] | [16]

O=C(O)CCCOc1ccc(Cl)cc1Cl
active: [10] 10.4 µM
not listed: [11]
inactive: all other assays above

CNC(=O)/C=C(\C)OP(=O)(OC)OC
not listed: [11]
inactive: all other assays above

CCOCN(C(=O)CCl)c1c(C)cccc1CC
active: [1] 50 µM | [5] 88.4 µM | [7] 50 µM | [11] 0.338 µM
inactive: all other assays above
